The list is not random: actives were taken first. Their share in the collection is about 14%.
USP17 inh – blocks human USP17 ubiquitin-rhodamine cleavage; purified USP17, Ub-rhodamine cleavage fluorescence, 3 h; inhibition, % at 50 µM; 6.5% of 47,000 active
USP30 inh – blocks human USP30 ubiquitin-rhodamine cleavage; Q70CQ3; purified USP30, Ub-rhodamine cleavage fluorescence; inhibition, % at 25 µM; 5.3% of 47,000 active
Target sequence (Q70CQ3 whole entry, looked up): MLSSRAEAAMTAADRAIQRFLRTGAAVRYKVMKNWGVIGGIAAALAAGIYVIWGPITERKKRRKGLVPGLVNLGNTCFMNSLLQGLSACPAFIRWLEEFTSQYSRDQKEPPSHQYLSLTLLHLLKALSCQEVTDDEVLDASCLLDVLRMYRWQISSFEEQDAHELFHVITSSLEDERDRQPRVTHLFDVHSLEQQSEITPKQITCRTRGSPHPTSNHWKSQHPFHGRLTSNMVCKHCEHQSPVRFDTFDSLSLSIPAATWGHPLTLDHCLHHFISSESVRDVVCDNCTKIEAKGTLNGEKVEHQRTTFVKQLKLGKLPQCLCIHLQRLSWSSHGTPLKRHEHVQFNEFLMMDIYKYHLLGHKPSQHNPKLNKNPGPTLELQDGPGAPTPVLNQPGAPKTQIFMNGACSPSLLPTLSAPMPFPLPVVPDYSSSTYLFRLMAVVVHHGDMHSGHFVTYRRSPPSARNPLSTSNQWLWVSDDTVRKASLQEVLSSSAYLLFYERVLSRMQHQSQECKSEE
USP10 inh – inhibitors of human USP10 deubiquitinase. Q14694. inhibition, % at 20 µM. purified USP10, Ub-rhodamine fluorescence, 60 min. 1.1% of 47,000 active
USP8 block – blocks human USP8 ubiquitin-rhodamine cleavage; AID 1645853; inhibition, % at 20 µM; 4.2% of 47,000 active; purified USP8, Ub-rhodamine cleavage fluorescence, 30 min; P40818
USP28 inh – inhibitors of human USP28 deubiquitinase; Q96RU2; purified USP28, Ub-rhodamine cleavage fluorescence, 30 min; inhibition, % at 25 µM; 3% of 47,000 active
A number is an active result. Rule as the data show it: active = inhibition above about 30%; inactive = the rest.

Screening CCc1ccc(C(=O)NCc2ccc(N3CCOCC3)nc2)cc1 returned USP17 inh inactive, USP30 inh inactive, USP10 inh inactive, USP8 block inactive and USP28 inh inactive.
Screening CCOC(=O)Nc1cccc(C(=O)Nc2ccc(N3CCCC3=O)cc2)c1 returned USP17 inh inactive, USP30 inh inactive, USP10 inh inactive, USP8 block inactive and USP28 inh inactive.
Cc1cc(C)c2c(n1)sc1c(=O)n(CC(=O)Nc3cccc(Cl)c3)cnc12 was read as USP17 inh 41, USP30 inh inactive, USP10 inh inactive, USP8 block inactive and USP28 inh inactive.
For CCCCCCCCCCCCCCCc1cc(O)cc(O)c1 the results were USP17 inh 30, USP30 inh inactive, USP10 inh 30, USP8 block inactive and USP28 inh inactive.
`CCCn1c(-c2ccc(CC)cc2)cn2c(-c3ccccc3)c(-c3ccccc3)nc12` gave USP17 inh 33, USP30 inh inactive, USP10 inh inactive, USP8 block 87 and USP28 inh inactive.
`COC(=O)c1ccccc1NC(=O)c1cc(-c2ccco2)on1` gave USP17 inh inactive, USP30 inh inactive, USP10 inh inactive, USP8 block inactive and USP28 inh inactive.
CC1CCN(C(=O)Nc2cccc(C#N)c2)Cc2nc3ccccc3n21 (centres undefined) was read as USP17 inh inactive, USP30 inh inactive, USP10 inh inactive, USP8 block inactive and USP28 inh inactive.
`c1ccc(CNc2nn3c(-c4cccnc4)cnc3s2)cc1` gave USP17 inh 32, USP30 inh 40, USP10 inh inactive, USP8 block inactive and USP28 inh inactive.
`O=C(CNC1CCCc2ccccc21)Nc1ccc2c(c1)OC(F)(F)O2` (centres undefined) gave USP17 inh inactive, USP30 inh inactive, USP10 inh inactive, USP8 block inactive and USP28 inh inactive.
Screening Cc1ccc2[nH]c(=O)c(CN(CC3COCCO3)C(=O)Nc3ccccc3F)cc2c1 (centres undefined) returned USP17 inh inactive, USP30 inh 37, USP10 inh inactive, USP8 block inactive and USP28 inh inactive.
Screening O=C1N(Cc2ccc(F)cc2)CCN1c1ccc2c(c1)OCO2 returned USP17 inh inactive, USP30 inh inactive, USP10 inh inactive, USP8 block inactive and USP28 inh 48.
`Clc1ccc(C2=Nc3cc(Cl)ccc3OC2)cc1` gave USP17 inh inactive, USP30 inh inactive, USP10 inh inactive, USP8 block 56 and USP28 inh inactive.
`CN(Cc1ccc2c(c1)OCO2)C(=O)CCc1nc2ccccc2c(=O)[nH]1` gave USP17 inh inactive, USP30 inh inactive, USP10 inh inactive, USP8 block inactive and USP28 inh inactive.
Screening CCOc1ccc(S(=O)(=O)N(CC(=O)NCc2ccccc2C)c2ccccc2)cc1 returned USP17 inh 45, USP30 inh inactive, USP10 inh inactive, USP8 block inactive and USP28 inh inactive.
`O=S1(=O)CCN(Cc2cccnc2)c2c(Oc3ccccc3)nc(F)c(Cl)c21` gave USP17 inh inactive, USP30 inh inactive, USP10 inh inactive, USP8 block inactive and USP28 inh inactive.
For Cn1c(=O)/c(=C/c2ccccc2)[nH]c(=O)/c1=C/c1ccccc1 the results were USP17 inh 56.3, USP30 inh inactive, USP10 inh inactive, USP8 block inactive and USP28 inh inactive.
For COc1cccc(C(O)c2nc(-c3cccc(C(=O)O)c3)cs2)c1 (centres undefined) the results were USP17 inh inactive, USP30 inh inactive, USP10 inh inactive, USP8 block inactive and USP28 inh inactive.
For CC(C)CCCCCCCCCCC(=O)N(C)[C@H](CO)C(=O)N[C@H](C)C(=O)NCC(=O)N(C)C1C(=O)N[C@@H](C)C(=O)NC(C(=O)O)Cc2ccc(O)c(c2)-c2cc1ccc2O (some centres undefined) the results were USP17 inh inactive, USP30 inh 33, USP10 inh 60, USP8 block inactive and USP28 inh 56.
For COC(=O)CNC(=O)c1cn(-c2ccccc2)nc1-c1ccccc1 the results were USP17 inh inactive, USP30 inh inactive, USP10 inh inactive, USP8 block inactive and USP28 inh inactive.
COc1cc(-n2c(=O)c3ccccc3n(CC(=O)NCC3CCCO3)c2=O)cc(OC)c1OC (centres undefined) was read as USP17 inh inactive, USP30 inh inactive, USP10 inh inactive, USP8 block inactive and USP28 inh inactive.
For O=C(C1CN(C(=O)c2cnc3ccccc3n2)c2ccccc2O1)N1CCOCC1 (centres undefined) the results were USP17 inh inactive, USP30 inh inactive, USP10 inh inactive, USP8 block 70 and USP28 inh inactive.
`CC(=O)Nc1ccc(SCc2nnc(-c3ccccc3)o2)cc1` gave USP17 inh inactive, USP30 inh inactive, USP10 inh inactive, USP8 block inactive and USP28 inh 44.6.
`O=[N+]([O-])c1cc(S(=O)(=O)Nc2ccccc2)ccc1NCc1ccc(F)cc1` gave USP17 inh inactive, USP30 inh 35.5, USP10 inh inactive, USP8 block inactive and USP28 inh inactive.
`COc1ccc(NC(=O)Cn2cnc(NC(=O)c3ccccc3)n2)cc1` gave USP17 inh 46, USP30 inh inactive, USP10 inh inactive, USP8 block inactive and USP28 inh inactive.
`COc1ccc(NC(=O)c2cccc3[nH]cc(CN4CCSCC4)c23)cc1` gave USP17 inh inactive, USP30 inh inactive, USP10 inh inactive, USP8 block 61 and USP28 inh inactive.
Cc1ccc2nc3c(cc2c1)CCN3S(=O)(=O)c1ccc(F)cc1 was read as USP17 inh inactive, USP30 inh inactive, USP10 inh inactive, USP8 block inactive and USP28 inh inactive.
For CSc1ccc(CNC(=O)Cn2c(=O)[nH]c3c(-c4ccccc4)c[nH]c3c2=O)cc1 the results were USP17 inh inactive, USP30 inh inactive, USP10 inh inactive, USP8 block 73 and USP28 inh inactive.
Screening CNC(=O)c1cc2c(=O)n3cccc(C)c3nc2n1Cc1ccccc1 returned USP17 inh 80, USP30 inh inactive, USP10 inh inactive, USP8 block inactive and USP28 inh inactive.
Cc1ccc(-n2nnc(-c3noc(-c4ccncc4)n3)c2C)cc1 was read as USP17 inh inactive, USP30 inh inactive, USP10 inh inactive, USP8 block inactive and USP28 inh inactive.
For Cc1ccc2[nH]c(=O)c(CN(CC3CCCO3)S(C)(=O)=O)cc2c1 (centres undefined) the results were USP17 inh inactive, USP30 inh inactive, USP10 inh inactive, USP8 block inactive and USP28 inh inactive.
Cc1ccc2[nH]c(=O)c(CN(CC3CCCO3)S(=O)(=O)c3ccccc3)cc2c1 (centres undefined) was read as USP17 inh 53, USP30 inh 37, USP10 inh inactive, USP8 block inactive and USP28 inh inactive.
`O=C(Cc1ccccc1)N1CCN(c2nc3ccc(Cl)cc3s2)CC1` gave USP17 inh inactive, USP30 inh 33, USP10 inh inactive, USP8 block inactive and USP28 inh inactive.
`Cc1cc(NS(=O)(=O)c2ccc(NC(=O)c3ccccc3Br)cc2)no1` gave USP17 inh inactive, USP30 inh inactive, USP10 inh inactive, USP8 block inactive and USP28 inh inactive.
Screening CCCNC(=O)c1oc2ccc3c(c2c1C)C(=O)CC1(CCCC1)O3 returned USP17 inh inactive, USP30 inh 39, USP10 inh inactive, USP8 block inactive and USP28 inh inactive.

Assay outcomes as filed in PubChem BioAssay.
